Experimental data taken from PubChem BioAssay (NCATS).
Records with an inconclusive call do not appear. Where a call stands in place of a potency, no number is given. Calls of active or inactive are those of the source. Unless noted, calls follow the shape of the dose curve; as a rule, active = well fitted curve in the direction sought with a large enough effect; inconclusive = small, poorly fitted or top-dose-only effect, or another doubt; inactive = no such curve, though single readings can be large; an effect the other way counts as inactive or inconclusive.

Assays:
[1] = tested on: Zika virus NS2B-NS3 protease (linked construct); test: Confirmatory screen NINDS AMC qHTS for Zika virus inhibitors (AID 1347152); also: potency is read from the fitted curve at half-maximal effect; nearly all actives have a fitted effect of over 70% in size
Outline: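 Purified NS2B-NS3 protease with NS2B hydrophilic domain linked to NS3 protease domain by flexible linker, 1 nM final in 10 mM Tris-HCl pH 8.0, 0.01% Tween 20. Compounds preincubated 15 min, room temperature; Bz-Nle-KRR-AMC 10 microM (Km 18.3 µM); 15-min fluorescence change, 4-parameter Hill fit.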

[2] = tested on: Zika virus NS2B-NS3 protease (unlinked complex); test: Confirmatory screen GU AMC qHTS for Zika virus inhibitors (AID 1347153);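 also: enzyme at 25 nM with substrate at 10 µM below its Km of 18.3 µM; potency is read from the fitted curve at half-maximal effect; nearly all actives have a fitted effect of over 70% in size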
Outline: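 Noncovalent NS2B hydrophilic domain/NS3 protease complex (25 nM) in 10 mM Tris-HCl pH 8.0, 0.01% Tween 20 was preincubated 15 min at room temperature with compounds. Then 10 µM AMC substrate (Km 18.3 µM) was added; fluorescence was read over 15 min and fitted to a 4-parameter Hill equation.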

[3] = Confirmatory screen NINDS Rhodamine qHTS for Zika virus inhibitors (AID 1347161); also: potency is read from the fitted curve at half-maximal effect; nearly all actives have a fitted effect of over 60% in size
Outline: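 Single-chain NS2B-NS3 protease, 25 nM, pH 8.0; compounds preincubated 15 min. Activity: Rhodamine110 release from 1.5 microM substrate over 15 min, room temperature, data fitted to 4-parameter Hill.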

[4] = tested on: Zika virus NS2B-NS3 protease (linked construct); test: 384 well plate NINDS Rhodamine confirmatory qHTS for Zika virus inhibitors (AID 1347164);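 also: fluorescence from protease cleavage of Ac-LKRR-rhodamine 110 substrate; nearly all actives have a fitted effect of over 65% in size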; also: potency is read from the fitted curve at half-maximal effect; as to activity change, negative = inhibition: top concentration of the series differs between compounds
Outline: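 Linked protease at a final 5 nM, 30 nM or 60 nM was preincubated ~15 min with compounds, then given 10 microM Ac-LKRR-Rhodamine 110. Fluorescence (ex 485/em 538 nm) after 25 min in the dark at room temperature.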

[5] = Vero cells viability qHTS for Zika virus inhibitors (AID 1347167)
Outline: (§1)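 qHTS titration; 24-48 h compound exposure, 37 degrees C/5% CO2; DMEM, 4% FBS; CellTiter Glo ATP luminescence.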

[6] = HepG2 cells viability qHTS for Zika virus inhibitors (AID 1347168)
Outline: as §1

[7] = Primary qHTS for small molecule stabilizers of the endoplasmic reticulum resident proteome: Secreted ER Calcium Modulated Protein (SERCaMP) assay (AID 1508630)
Outline: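 The SH-SY5Y reporter protocol was run at 3 concentrations up to 38.3 uM (primary) or 11 concentrations (follow-up): 16 h compound, 100 nM thapsigargin for 4 h, then extracellular luciferase luminescence.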

Furin (Homo sapiens) = Furin (Homo sapiens) (UniProt P09958); test: Furin counterscreen qHTS for Zika virus inhibitors (AID 1347149); also: nearly all actives have a fitted effect of over 70% in size; also: potency is read from the fitted curve at half-maximal effect;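 as to activity change, negative = inhibition: purified recombinant full-length human furin enzyme at 5 nM; fluorescence gain from furin cutting a BOC-RVRR-AMC peptide substrate over 15 min; top concentration of the series differs between compounds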
Chain of Furin (Homo sapiens) (P09958 whole entry, looked up): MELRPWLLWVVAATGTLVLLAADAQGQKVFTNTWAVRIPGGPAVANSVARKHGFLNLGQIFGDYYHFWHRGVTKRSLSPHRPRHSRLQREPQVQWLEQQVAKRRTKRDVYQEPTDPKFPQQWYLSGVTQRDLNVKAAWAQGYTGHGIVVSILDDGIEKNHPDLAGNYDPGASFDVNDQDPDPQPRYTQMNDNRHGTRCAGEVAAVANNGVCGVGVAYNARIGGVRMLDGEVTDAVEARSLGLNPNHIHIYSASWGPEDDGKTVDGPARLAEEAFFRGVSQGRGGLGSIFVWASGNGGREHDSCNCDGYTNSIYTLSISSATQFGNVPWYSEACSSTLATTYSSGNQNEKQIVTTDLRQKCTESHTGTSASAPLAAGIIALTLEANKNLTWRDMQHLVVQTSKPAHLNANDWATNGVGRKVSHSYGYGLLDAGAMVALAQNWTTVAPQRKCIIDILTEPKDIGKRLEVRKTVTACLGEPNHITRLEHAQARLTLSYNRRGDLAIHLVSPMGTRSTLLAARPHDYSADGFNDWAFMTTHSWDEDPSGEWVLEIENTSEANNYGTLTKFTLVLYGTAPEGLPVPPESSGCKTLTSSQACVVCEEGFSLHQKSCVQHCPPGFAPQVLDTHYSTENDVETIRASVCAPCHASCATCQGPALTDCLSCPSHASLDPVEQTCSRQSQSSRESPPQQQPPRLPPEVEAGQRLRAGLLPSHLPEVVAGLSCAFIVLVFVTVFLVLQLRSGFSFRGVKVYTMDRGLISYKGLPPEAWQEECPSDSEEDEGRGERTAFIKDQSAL
Outline: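 Counterscreen measures cleavage of 2 microM BOC-RVRR-AMC, below its ~15 microM Km, by 5 nM full-length human furin at pH 7.0 after a 15-min compound preincubation. Inhibition derives from the 15-min fluorescence increase at 37C.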

[8] = Tertiary RLuc qRT-PCR qHTS assay for Zika virus inhibitors (AID 1347169); also: nearly all actives have a fitted effect of over 55% in size; also: potency is read from the fitted curve at half-maximal effect; as to activity change, negative = inhibition: top concentration of the series differs between compounds
Outline: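 Vero cells (1,000 per well) plated overnight at 37 degrees C, treated with compound in DMSO, then infected with recombinant ZIKV-RLuc (Cambodian) at MOI 1-2 for 48-72 hrs. Live-cell Renilla luciferase substrate added; luminescence read after 1-1.5 hrs.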

[9] = AP1 Signaling Pathway (AID 357; active = well fitted curve in either direction with a large enough effect, not every such curve was filed as active;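 also: ME-180 reporter cells stimulated with EGF at its EC50 level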); settings: ME-180 AP-1-bla reporter, EGF-induced, beta-lactamase ratio, 5 h; at 17.2 µM (top of the series)
Outline: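 In this screen, ME-180 cells in Opti-MEM with 0.5% dialyzed FBS received EC50 EGF and compound titrations for 5 h. AP-1 reporter beta-lactamase was detected via CCF4 ratio, giving AC50 for positive and negative modulators.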

[10] = Stat Signaling Pathway (AID 446; active = well fitted curve in either direction with a large enough effect, not every such curve was filed as active;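 also: ME-180 cervical cancer cells given 40 pM IL-6 alongside compound; SIE-controlled beta-lactamase reporter measured as 460/530 nm FRET emission ratio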); settings: ME-180 (cervical carcinoma) SIE beta-lactamase reporter, IL-6 stimulated, 5 h; at 17.2 µM (top of the series)
Outline: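 Compound effects on IL-6-induced STAT reporter activity were measured in ME-180 cells. After overnight culture, cells were co-treated with 40 pM IL-6 for 5 hrs before beta-lactamase substrate loading at room temperature.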

[11] = molecular target: Glucocorticoid receptor (Homo sapiens) (UniProt P04150); test: GR-GFP Redistribution (AID 450;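 active = compounds whose dose series gives a full or clear partial fitted curve of increased nuclear translocation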; also: potency is read from the fitted curve at half-maximal effect); settings: U2OS GR-GFP nuclear translocation, laser cytometry, 2 h
Chain of Glucocorticoid receptor (Homo sapiens) (P04150 whole entry, looked up, the tested form may be a part): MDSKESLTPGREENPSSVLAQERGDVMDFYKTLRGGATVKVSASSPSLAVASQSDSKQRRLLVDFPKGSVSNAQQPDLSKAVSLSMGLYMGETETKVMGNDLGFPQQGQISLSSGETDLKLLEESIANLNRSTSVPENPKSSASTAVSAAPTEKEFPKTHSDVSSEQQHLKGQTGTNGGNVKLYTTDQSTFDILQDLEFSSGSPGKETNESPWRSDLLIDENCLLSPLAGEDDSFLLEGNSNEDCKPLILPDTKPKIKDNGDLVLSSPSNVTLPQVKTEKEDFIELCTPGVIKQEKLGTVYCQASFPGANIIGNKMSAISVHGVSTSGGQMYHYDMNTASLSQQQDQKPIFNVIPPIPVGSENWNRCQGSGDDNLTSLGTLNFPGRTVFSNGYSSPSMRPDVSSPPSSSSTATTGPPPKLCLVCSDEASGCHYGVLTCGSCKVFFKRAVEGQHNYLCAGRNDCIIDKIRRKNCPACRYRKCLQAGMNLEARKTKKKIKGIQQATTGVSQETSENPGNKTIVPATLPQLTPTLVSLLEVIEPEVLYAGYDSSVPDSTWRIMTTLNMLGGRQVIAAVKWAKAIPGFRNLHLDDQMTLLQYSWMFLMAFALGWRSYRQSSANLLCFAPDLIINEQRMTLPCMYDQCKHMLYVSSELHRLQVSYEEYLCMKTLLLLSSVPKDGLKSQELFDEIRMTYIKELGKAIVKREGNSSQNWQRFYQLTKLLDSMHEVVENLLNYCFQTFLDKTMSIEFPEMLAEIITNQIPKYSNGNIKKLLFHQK

[12] = molecular target: Glucocorticoid receptor (Homo sapiens) (UniProt P04150); test: GR-EFC Redistribution (AID 451; calls by dose curve; also: potency is read from the fitted curve at half-maximal effect); settings: CHO-K1 GR-EFC translocation, beta-gal luminescence, 2 h
Outline: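 CHO-K1 cells expressing nuclear EA and GR-ED fragments of b-gal; compounds titrated up to 46 uM final, 2 h at 37 C. GR nuclear translocation read as complemented b-gal luminescence after 1 h RT detection.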

[13] = molecular target: Mitogen-activated protein kinase 10 (Mus musculus) (UniProt Q61831); test: JNK3 AlphaScreen Assay (AID 530; active = well fitted curve in either direction with a large enough effect, not every such curve was filed as active;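 also: kinase came from lysate of stimulated human HepG2 cells; signal reports phosphorylation of biotinylated GST-cJun 1-79 at Ser73 with 10 µM ATP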)
Outline: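 Activity was read by AlphaScreen after JNK3-containing HepG2 lysate (cytokine pre-activated) phosphorylated biotinylated GST-cJun with 10 uM ATP at room temperature. Phospho-Ser73 cJun antibody with Protein-A acceptor beads provided detection.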

[14] = molecular target: 3',5'-cyclic-AMP phosphodiesterase 4B (Homo sapiens) (UniProt Q07343); test: qHTS Assay for Inhibitors of PDE-IV (AID 607; active = well fitted activation curve with a large enough effect in the main read-out, with a control signal flat, not every such curve was filed as active)
Chain of 3',5'-cyclic-AMP phosphodiesterase 4B (Homo sapiens) (Q07343 whole entry, looked up): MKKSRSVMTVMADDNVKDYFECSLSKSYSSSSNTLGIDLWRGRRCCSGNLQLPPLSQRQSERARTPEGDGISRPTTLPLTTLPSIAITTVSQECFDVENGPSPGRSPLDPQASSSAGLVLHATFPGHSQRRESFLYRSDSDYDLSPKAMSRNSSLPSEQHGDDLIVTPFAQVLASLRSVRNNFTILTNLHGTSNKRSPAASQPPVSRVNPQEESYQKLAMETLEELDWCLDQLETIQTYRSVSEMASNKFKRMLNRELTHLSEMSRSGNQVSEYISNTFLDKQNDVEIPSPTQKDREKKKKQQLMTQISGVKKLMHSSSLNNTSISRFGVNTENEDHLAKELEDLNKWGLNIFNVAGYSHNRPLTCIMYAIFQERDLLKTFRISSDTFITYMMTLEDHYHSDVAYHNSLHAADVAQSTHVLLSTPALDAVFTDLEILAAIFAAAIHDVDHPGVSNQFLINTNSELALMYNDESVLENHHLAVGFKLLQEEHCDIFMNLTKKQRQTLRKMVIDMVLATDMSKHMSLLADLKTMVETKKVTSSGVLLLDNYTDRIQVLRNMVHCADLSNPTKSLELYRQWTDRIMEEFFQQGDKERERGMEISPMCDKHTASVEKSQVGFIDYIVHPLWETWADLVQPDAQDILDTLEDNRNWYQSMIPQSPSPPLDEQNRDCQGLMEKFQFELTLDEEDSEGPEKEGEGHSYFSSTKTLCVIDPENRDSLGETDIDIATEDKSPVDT
Outline: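 ACTOne HEK293 cells carry a modified cAMP-gated CNG channel and express endogenous PDE4; plated 1000 cells/well, compounds up to 22.9 uM final. Membrane-potential dye fluorescence (ex 535/em 590) was read; parental cells received 10 uM forskolin + 100 uM RO 20-1724.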

[15] = qHTS Assay for Lipid Storage Modulators (AID 1519; calls by dose curve); settings: Drosophila S3 cells, BODIPY lipid droplet/cell ratio, laser cytometry, cells loaded with oleic acid
Outline: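 Cells seeded at 5,000 per well were treated with compounds over a concentration series and loaded with oleic acid (400 uM, as added). Lipid droplet fluorescence (488 nm excitation, 500-530 nm channel) was read by laser-scanning cytometry and normalized to 20 uM Triacsin C.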

[16] = molecular target: Ubiquitin carboxyl-terminal hydrolase 1 (Homo sapiens) (UniProt O94782); test: Inhibitors of USP1/UAF1: Pilot qHTS (AID 504865);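 also: rhodamine fluorescence freed from ubiquitin-rhodamine substrate followed over time; top concentration of the series differs between compounds; nearly all actives have a fitted effect of over 35% in size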
Chain of Ubiquitin carboxyl-terminal hydrolase 1 (Homo sapiens) (O94782 whole entry, looked up): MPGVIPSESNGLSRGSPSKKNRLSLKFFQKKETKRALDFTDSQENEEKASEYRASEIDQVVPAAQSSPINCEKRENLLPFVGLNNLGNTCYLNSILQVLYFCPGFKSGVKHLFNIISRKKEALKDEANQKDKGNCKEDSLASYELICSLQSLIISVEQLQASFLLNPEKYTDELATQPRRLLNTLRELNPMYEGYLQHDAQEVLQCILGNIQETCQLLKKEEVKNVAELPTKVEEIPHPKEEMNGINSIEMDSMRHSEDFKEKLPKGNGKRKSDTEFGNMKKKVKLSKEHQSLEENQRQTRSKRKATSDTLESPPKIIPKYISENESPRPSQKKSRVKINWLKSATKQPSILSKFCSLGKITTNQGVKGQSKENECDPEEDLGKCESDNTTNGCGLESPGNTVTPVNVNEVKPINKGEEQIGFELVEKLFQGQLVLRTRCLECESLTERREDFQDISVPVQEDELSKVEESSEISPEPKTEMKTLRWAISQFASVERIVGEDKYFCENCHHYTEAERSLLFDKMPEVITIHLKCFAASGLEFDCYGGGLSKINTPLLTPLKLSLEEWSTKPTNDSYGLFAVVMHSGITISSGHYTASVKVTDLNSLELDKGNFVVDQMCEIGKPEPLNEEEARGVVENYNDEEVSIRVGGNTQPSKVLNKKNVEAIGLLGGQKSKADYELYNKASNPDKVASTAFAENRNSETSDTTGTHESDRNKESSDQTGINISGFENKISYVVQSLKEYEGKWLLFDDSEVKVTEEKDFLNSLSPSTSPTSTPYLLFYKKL
Outline: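 USP1/UAF1 complex (1nM) preincubated with compound 15 min at room temperature, then Ub-Rho substrate (150nM final) added. Fluorescence read kinetically at 480/540 nm, 6 reads every 60 seconds. Buffer: 50mM HEPES pH 7.8, 0.5mM EDTA, 0.1 mg/ml BSA, 1mM TCEP, 0.01% Tween-20.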

[17] = molecular target: Tumor susceptibility gene 101 protein (Homo sapiens) (UniProt Q99816); test: qHTS Assay for Iinhibitors of HIV-1 Budding by Blocking the Interaction of PTAP/TSG101: Hit Validation (AID 651600); also: nearly all actives have a fitted effect of over 70% in size
Chain of Tumor susceptibility gene 101 protein (Homo sapiens) (Q99816 whole entry, looked up, the tested form may be a part): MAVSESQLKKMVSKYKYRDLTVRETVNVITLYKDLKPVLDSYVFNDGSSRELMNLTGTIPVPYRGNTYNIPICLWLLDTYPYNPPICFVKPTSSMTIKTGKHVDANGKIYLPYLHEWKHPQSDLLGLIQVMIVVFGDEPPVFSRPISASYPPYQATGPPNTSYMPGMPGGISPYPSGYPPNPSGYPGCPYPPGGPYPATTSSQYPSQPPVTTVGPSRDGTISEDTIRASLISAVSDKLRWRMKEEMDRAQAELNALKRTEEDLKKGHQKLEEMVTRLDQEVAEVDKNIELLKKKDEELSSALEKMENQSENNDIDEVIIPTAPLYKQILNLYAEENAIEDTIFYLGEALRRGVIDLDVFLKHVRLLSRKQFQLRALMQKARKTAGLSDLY
Outline: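 Fluorescence polarization binding assay: Tsg101 binding domain (10 uM final) pre-dispensed with compounds, then FITC-labeled PTAP-motif peptide (50 nM final) added; 20 min at r.t. in HEPES pH 7.5 buffer with NaCl, Tween 20, EDTA, TCEP.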

[18] = tested on: Zika virus NS2B-NS3 protease (linked); test: 384 well plate NINDS AMC confirmatory qHTS for Zika virus inhibitors (AID 1347163); also: nearly all actives have a fitted effect of over 50% in size; also: potency is read from the fitted curve at half-maximal effect;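 as to activity change, negative = inhibition: linked protease at 5 30 or 60 nM final depending on run; fluorescence of AMC released from Ac-VKTGKR-AMC peptide cleaved by the protease; top concentration of the series differs between compounds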
Outline: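 Fluorescence at 355/460 nm was read after 25 minutes of cleavage of 30 microM Ac-VKTGKR-AMC at room temperature, in the dark. Before substrate addition, compounds (up to 1 mM final) sat ~15 minutes with 5, 30 or 60 nM linked protease. Signals were normalized to no-enzyme and no-inhibitor wells.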

With CCCCc1nn(-c2ccccc2C(F)(F)F)c(=O)n1Cc1ccc(-c2ccccc2S(=O)(=O)NC(=O)c2sccc2C)cc1 the Potency [1] was 24.1 µM (active), the Potency [2] was 21.5 µM (active) and the Potency [3] was 4.41 µM (active). For the same compound, the Potency [4] was 28.2 µM (active), the Potency [5] was “inactive” and the Potency [6] was “inactive”. The Potency [7] was “inactive”.

In the case of COC(=O)c1ccc(NC(=O)CSc2ccc(-c3sc(-c4ccccc4)nc3C)nn2)cc1, the Potency (Furin (Homo sapiens)) is reported as 46.9 µM (active) and the Potency [8] is reported as “inactive”.

For CC[C@@H]1O[C@]2(C=C[C@@H]1C)C[C@H]1C[C@H](CC=C(C)[C@@H](O[C@@H]3C[C@H](OC)[C@H](O[C@@H]4C[C@H](OC)[C@H](O)[C@H](C)O4)[C@H](C)O3)[C@@H](C)C=CC=C3CO[C@@H]4[C@@H](O)C(C)=C[C@@H](C(=O)O1)[C@]34O)O2, the activity change, negative = inhibition [9] was 6.2% (inactive), the activity, negative = inhibition [10] was -5.99% (inactive) and the Potency [11] was > 20.6 µM (inactive). The Potency [12] was > 20.6 µM (inactive), the Potency [13] was “inactive” and the Potency [14] was “inactive”. The activity change, negative = inhibition ([15]; at 25.7 µM (top of the series)) was -16.6% (inactive), the max response ([15]; measured here: cell count channel max response) was -4.3% and the max response ([15]; measured here: lipid channel max response) was -18.8%. For the same compound, the Potency [16] was “inactive”, the Potency (Furin (Homo sapiens)) was “inactive” and the Potency [5] was “inactive”. The Potency [6] was “inactive” and the Potency [8] was 9.97 µM (active).

For CCOC(=O)c1ccc(NC(=O)CSc2nc(-c3cccs3)cc(C(F)(F)F)c2C#N)cc1, the outcome [17] was “inactive”, the Potency (Furin (Homo sapiens)) was “inactive” and the Potency [8] was “inactive”.

With COc1cccc(C(=O)Nc2ccc(C(=O)OCc3cc(=O)n4nc(C5CC5)sc4n3)cc2)c1 the Potency (Furin (Homo sapiens)) was 41.8 µM (active), the Potency [18] was “inactive” and the Potency [4] was “inactive”.

In the case of CC(C)CN1CC(COc2ccc3ccccc3c2)Oc2ccnc(-c3ccc(OCC(=O)O)cc3)c2C1=O (configuration not stated), the Potency (Furin (Homo sapiens)) is reported as “inactive”, the Potency [18] is reported as 355 µM (active) and the Potency [8] is reported as “inactive”.
